In PubChem BioAssay (NCI) one finds growth data, which are given here for 40 molecules.

Compounds without any hit were thinned out: in the full panel of roughly 83,000, 20% have a hit.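 Compound tested at a single concentration for 48 hours in 96-well plates; a percent growth value below 10 was scored as active.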 Unmarked numbers belong to inactive results. Active and inactive are the calls of the source.

The assay deals with NCI-H23 lung. In words: NCI-60 one-dose screen, 48 h (100 = growth as untreated, 0 = no growth, -100 = all killed). As to conditions: 10 µM unless noted. The procedure: Growth inhibition of the NCI-H23 human Non-Small Cell Lung tumor cell line is measured as a screen for anti-cancer activity. Cells are grown in 96 well plates and exposed to the test compound for 48 hours. Compounds are tested at a single concentration, which is 10^-5 M for most compounds. The reported endpoint is percent growth (GI% or GIPRCNT), where numbers from 0 - 100% represent growth inhibition, and numbers from -100% - 0 represent cell death. For example, a value of 40 represents 60% growth inhibition. A value of 0 means no net growth occurred over the course of the experiment. A value of -40 indicates 40% of cells at the beginning of the experiment died by the end of the experiment. A value of -100 means all cells are dead at the end of the experiment.
NCI-60 Human Tumor Cell Lines Screen was performed using the standard one-dose NCI protocol, which is described in more detail at https://dtp.cancer.gov/discovery_development/nci-60/default.htm.
Compounds with GIPRCNT values below 10 were considered active. Activity score was based on GIPRCNT using the following formula: […]
Score is 0 for GIPRCNT values of 100 or above, 50 for GIPRCNT values of 0, and 100 for GIPRCNT values of -100.
For the molecule `CCCCCCNCc1cc(C(C)(C)C)cc(CNCCCCCC)c1O`, the growth was -8.06% (active). To `COC(=O)[C@]12CC[C@@H](C)[C@H](C)[C@@H]1C1=CC[C@@H]3[C@@]4(C)C(C=O)=C[C@@](C)(CO)C4=CC[C@@]3(C)[C@]1(C)CC2` belongs 31.7%; to `Cc1ccccc1NC(=O)CN(C)C`, 95.7%; to `COC(=O)c1ccc2oc(NC(=O)c3ccc(N4CCOCC4)c([N+](=O)[O-])c3)nc2c1`, 93%.

For `CSc1nc(N)c(CNC(C)c2ccccc2)c(=O)n1C` (stereo not given), the growth is 97.4%. To `C[C@@H]1C(=O)N(C[C@H](Cc2ccccc2)NC(=O)OCc2ccccc2)[C@]1(Cc1ccccc1)C(=O)OC(C)(C)C` belongs 71.8%. Next, `COC(=O)CCCNC(=O)C(=O)c1c(O)c(O)c(C(C)C)c2cc(C)c(-c3c(C)cc4c(C(C)C)c(O)c(O)c(C(=O)C(=O)NCCCC(=O)OC)c4c3O)c(O)c12`: 11.8%; `Cl.[Pt].[c-]1ccccc1-c1ccccn1.c1ccc(P(c2ccccc2)C([PH+](c2ccccc2)c2ccccc2)[PH+](c2ccccc2)c2ccccc2)cc1`: 5.59% (active); `Cc1ccc(O)c(C(=O)c2ccccc2Cl)c1`: 94.3%. On to `Cc1ccc(S(=O)(=O)NN/C(N)=N\S(=O)(=O)c2cc(C)c(Cl)cc2SCc2ccccc2)cc1`, for which the growth was 90.6%.

`COC1=CC(c2ccc[nH]2)=N/C1=C\c1[nH]c(C)c(C(=O)OCCn2cc(CCC[C@@H]3Cc4cc(O)ccc4C4CC[C@]5(C)[C@@H](O)CC[C@H]5C43)nn2)c1C` (stereo not given in full): the growth was 80.8%. On to `CCOC(=O)C1=C(C)NC(SCc2nnc(-c3ccc(Cl)cc3)o2)=NC1c1ccc(Cl)cc1Cl` (stereo not given), for which the growth is 66%.

Take `CN1CCC(=C2c3ccccc3C=Cc3ccccc32)CC1`: the growth is 83.7%.

`N#Cc1c(NC(=O)c2ccc(Br)cc2)sc2c1CCCC2`: the growth is 65%. To `N#Cc1c(-c2ccc(C(F)(F)F)cc2)cc(N2CC(O)C2)n2c1nc1ccccc12` belongs 67.7%. To `C(=C\c1nc2ccccc2[nH]1)/c1nc2ccccc2[nH]1` belongs 96.5%. Next, `COc1ccc(-c2cc(-c3cc(OC)ccc3OC)[nH]c(=O)c2C#N)cc1`: 64.3%.

Regarding `CCOC(=O)c1ccc(NC(=O)CCCN(CC)CC)cc1`, the growth is 95.4%.

For the molecule `Cc1ccc(/C(=N\N=C(N)N)c2ccccc2)cc1`, the growth was 16.6%. To `Cc1cc(-c2noc(C(F)(F)F)n2)ccc1N1CCN(c2cc(C(=O)N(C)C)no2)CC1` belongs 55.6%. `COc1cccc(-c2nc3sccn3c2-c2ccnc(NCCNS(=O)(=O)c3c(Cl)cccc3Cl)c2)c1`: the growth is 60.2%. To `C=C(CNCCc1ccc(O)cc1)[C@@H]1CC[C@]2(COC3CCCCO3)CC[C@]3(C)[C@H](CC[C@@H]4[C@@]5(C)CCC(NCCO)C(C)(C)[C@@H]5CC[C@]43C)[C@@H]12` (stereo not given in full) belongs -81% (active); to `CCCCn1c(=O)[nH]c(N)c(C(c2ccc(F)cc2)c2c(N)[nH]c(=O)n(CCCC)c2=O)c1=O`, 77.5%; to `Cc1ccc(S(=O)(=O)N(CC[C@@H]2C[C@H]2c2cc3ccccc3o2)C(=O)NC2CCCCC2)cc1`, 78.2%.

Regarding `CCn1c(Sc2nnc(NC(=O)CSC(=S)N3CCCCC3)s2)nc2c1c(=O)n(C)c(=O)n2C`, the growth is 91.3%. To `Cc1[nH]c(-c2nc3ccccc3[nH]2)c(C)c1C(=O)N1CCOCC1` belongs 88.5%; to `COc1ccc(-c2nc3sccn3c2/C=C/C(=O)c2c[nH]c3ccccc23)cc1`, 73.2%.

Consider `CNC1(C#N)CCN(Cc2ccccc2)CC1`, for which the growth was 97.6%. Next, `CSc1ccc(Cl)c(C(=O)Nc2sccc2C(N)=O)c1`: 97.9%; `O=C(CCl)N1c2cccc3cccc(c23)N(C(=O)CCl)C1c1cn(-c2ccccc2)nc1-c1cccc([N+](=O)[O-])c1`: 90.1%. With `CC/C=C/[C@@H]1C=C[C@@H]2CCC[C@H]2[C@@H]1CC[C@H](O)[C@H](C)N`, the growth was -63.4% (active). To `COc1cc2cc(Oc3ccc(NC(=O)Nc4cc(C(F)(F)F)cc(C(F)(F)F)c4)cc3)c(C)nc2cc1OCCN1CCCCC1` belongs -73.3% (active); to `COc1cc2c(cc1OC)-c1ccc3cc4c(cc3c1N(CCN1CCCC1)C2)OCO4`, 10.9%; to `CCCCOc1nc2ccc(Cl)cc2cc1/C=C/C(=O)/C=C1/CC(c2cc3cc(Cl)ccc3nc2OCCCC)Nc2ccccc2N1` (stereo not given), 87.2%.

Turning to `NC(=S)N/N=C/C(=O)O`, the growth is 99.3%. Next, `COc1ccc(OC)c(/C=C2\COc3ccc(O)c(O)c3C2=O)c1`: 48.9%. To `Cc1ccc(NC(=O)C(Cl)Cl)cc1` belongs 95.8%; to `COc1ccc(/C(C)=C(\c2ccc(Cl)cc2)c2ccc(OCCN3CCCCCC3)cc2)cc1F`, 54.1%. Next, `CC(=O)Nc1ccc2c(c1)Cc1c(F)cccc1-2`: 94.9%; `COc1ccc(-c2c(N)n[nH]c2-c2ccccc2O)cc1OC`: 93.1%.
